Results taken from the supplement of paper PMC8728848.
Shown is part of a subset that was picked to be rich in the strongest signals.

Tests used:
Experiment in all cases: glycan array binding signal (z-score within array); higher = stronger binding
Details in all cases: glycan notation: IUPAC condensed, linker removed
[1] = target: Fuc(a1-2)Gal(b1-3)GlcNAc(b1-2)Man(a1-3)[Fuc(a1-2)Gal(b1-3)GlcNAc(b1-2)Man(a1-6)]Man(b1-4)GlcNAc(b1-4)GlcNAc
Summary of the method: (§1)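 The Consortium for Functional Glycomics database supplied 3228 glycan arrays, of which those lacking an available protein sequence were dropped. The binding signal, a within-array Z-score, was averaged across arrays of the same protein sequence and across linkers. Negative scores can be read as non-binding.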

[2] = target: Fuc(a1-2)Gal(b1-4)GlcNAc(b1-2)Man(a1-3)[Fuc(a1-2)Gal(b1-4)GlcNAc(b1-2)Man(a1-6)]Man(b1-4)GlcNAc(b1-4)GlcNAc
Summary of the method: as §1

[3] = target: Fuc(a1-2)Gal(b1-4)GlcNAc(b1-2)Man(a1-3)[Fuc(a1-2)Gal(b1-4)GlcNAc(b1-2)Man(a1-6)]Man(b1-4)GlcNAc(b1-4)[Fuc(a1-6)]GlcNAc
Summary of the method: as §1

[4] = target: Fuc(a1-2)Gal(b1-4)GlcNAc(b1-2)[Fuc(a1-2)Gal(b1-4)GlcNAc(b1-4)]Man(a1-3)[Fuc(a1-2)Gal(b1-4)GlcNAc(b1-2)Man(a1-6)]Man(b1-4)GlcNAc(b1-4)GlcNAc
Summary of the method: as §1

[5] = target: Fuc(a1-2)Gal(b1-4)[Fuc(a1-3)]GlcNAc
Summary of the method: as §1

[6] = target: Fuc(a1-2)Gal6S(b1-4)Glc6S
Summary of the method: as §1

[7] = target: Fuc(a1-2)[Gal(a1-3)]Gal(b1-4)GlcNAc(b1-3)[Fuc(a1-2)[Gal(a1-3)]Gal(b1-4)GlcNAc(b1-6)]GalNAc
Summary of the method: as §1

[8] = target: Fuc(a1-2)[GalNAc(a1-3)]Gal(b1-4)GlcNAc(b1-3)GalNAc
Summary of the method: as §1

[9] = target: Fuc(a1-2)[GalNAc(a1-4)]Gal(b1-4)GlcNAc
Summary of the method: as §1

[10] = target: Fuc(a1-3)[Gal(b1-4)]GlcNAc(b1-2)Man(a1-3)[Fuc(a1-3)[Gal(b1-4)]GlcNAc(b1-2)Man(a1-6)]Man(b1-4)GlcNAc(b1-4)GlcNAc
Summary of the method: as §1

Gal(a1-3)Gal(b1-3)GlcNAc = target: Gal(a1-3)Gal(b1-3)GlcNAc
Summary of the method: as §1

[11] = target: Gal(a1-3)Gal(b1-3)GlcNAc(b1-2)Man(a1-3)[Gal(a1-3)Gal(b1-3)GlcNAc(b1-2)Man(a1-6)]Man(b1-4)GlcNAc(b1-4)GlcNAc
Summary of the method: as §1

[12] = target: Gal(a1-3)Gal(b1-3)GlcNAc(b1-6)GalNAc
Summary of the method: as §1

[13] = target: Gal(a1-3)Gal(b1-3)[Fuc(a1-4)]GlcNAc(b1-2)Man(a1-3)[Gal(a1-3)Gal(b1-3)[Fuc(a1-4)]GlcNAc(b1-2)Man(a1-6)]Man(b1-4)GlcNAc(b1-4)GlcNAc
Summary of the method: as §1

Gal(a1-3)Gal(b1-4)GlcNAc = target: Gal(a1-3)Gal(b1-4)GlcNAc
Summary of the method: as §1

[14] = target: Gal(a1-3)Gal(b1-4)GlcNAc(b1-3)GalNAc
Summary of the method: as §1

[15] = target: Gal(a1-4)Gal(b1-3)GlcNAc(b1-2)Man(a1-3)[Gal(a1-4)Gal(b1-3)GlcNAc(b1-2)Man(a1-6)]Man(b1-4)GlcNAc(b1-4)GlcNAc
Summary of the method: as §1

[16] = target: Gal(b1-3)GalNAc(a1-3)[Fuc(a1-2)]Gal(b1-4)GlcNAc
Summary of the method: as §1

[17] = target: Gal(b1-3)GalNAc(b1-4)[Neu5Ac(a2-3)]Gal(b1-4)Glc
Summary of the method: as §1

[18] = target: Gal(b1-3)GlcNAc(b1-3)Gal(b1-4)GlcNAc(b1-3)Gal(b1-4)GlcNAc(b1-2)[Gal(b1-3)GlcNAc(b1-3)Gal(b1-4)GlcNAc(b1-3)Gal(b1-4)GlcNAc(b1-6)]Man(a1-6)[Gal(b1-3)GlcNAc(b1-3)Gal(b1-4)GlcNAc(b1-3)Gal(b1-4)GlcNAc(b1-2)Man(a1-3)]Man(b1-4)GlcNAc(b1-4)[Fuc(a1-6)]GlcNAc
Summary of the method: as §1

[19] = target: Gal(b1-3)[Fuc(a1-4)]GlcNAc(b1-6)GalNAc
Summary of the method: as §1

[20] = target: Gal(b1-3)[Neu5Ac(b2-6)]GalNAc
Summary of the method: as §1

[21] = target: Gal(b1-4)GlcNAc(b1-2)Man(a1-3)[Gal(b1-4)GlcNAc(b1-2)Man(a1-6)][Gal(b1-4)GlcNAc(b1-4)]Man(b1-4)GlcNAc(b1-4)[Fuc(a1-6)]GlcNAc
Summary of the method: as §1

[22] = target: Gal(b1-4)GlcNAc(b1-3)Gal(b1-4)Glc
Summary of the method: as §1

[23] = target: Gal(b1-4)GlcNAc(b1-3)Gal(b1-4)GlcNAc(b1-3)Gal(b1-4)GlcNAc(b1-2)Man(a1-3)[Gal(b1-4)GlcNAc(b1-3)Gal(b1-4)GlcNAc(b1-3)Gal(b1-4)GlcNAc(b1-2)Man(a1-6)]Man(b1-4)GlcNAc(b1-4)GlcNAc
Summary of the method: as §1

B1: PX9937I-bfa-538-26-538 (Bacteroides fragilis) (protein)
chain: DKLDLSPIDYYGSGSYWKTEAQATAYIDGIHKHLRDAAWQHTITFGELRGGRFITGASSDGMGVSNGDIILQNFDETHTGVSKFGDLFGRITNLNLFIARVTDATYLSDEMKNFYLGEVYGLRAFYYFDLYRIYGGVPLRLTADVVEGVIDPNKLYMARSTPKEVMTQIKSDLNKSMEYFGNMNDFDPYKRGKKVYWSKAATECLMGEVYLWTSKVTTGDDVANPADLTIAKTHLESVLNNYNLKMLDDFSQVFNAKNKANDEIIFAIRFLEGEATNSNGTFTYNVGTGSTKNRYQANGEVFGDALDIQNTGNQTYEYNKAVYQNFDDADTRKEATFIASYNKDGKTGELSLYGTHVRKNIGYVNAQGARVYCGDYIFYRLPWVYLTLAEIANMEGDNAAVAKYINLVRKRAYGNAWDETLYAYPETADFTTNELAILHEKDKEFIQEGQRWWDLRRMTLTKGGTPLVFCKEGSLLGDAPILNKSTEAHKLLWPIEKTMLNKDPALEQTPGYK
Question: Which results are given for B1?
Answer: glycan array binding signal (z-score) [1]: 5.41; glycan array binding signal (z-score) [2]: 3.93; glycan array binding signal (z-score) [3]: 1.57; glycan array binding signal (z-score) [4]: 1.02; glycan array binding signal (z-score) [5]: -0.821; glycan array binding signal (z-score) [6]: 2.55; glycan array binding signal (z-score) [7]: -0.413; glycan array binding signal (z-score) [8]: -0.541; glycan array binding signal (z-score) [9]: 1.66; glycan array binding signal (z-score) [10]: 3.92; glycan array binding signal (z-score) (Gal(a1-3)Gal(b1-3)GlcNAc): 0.142; glycan array binding signal (z-score) [11]: 0.317; glycan array binding signal (z-score) [12]: 0.142; glycan array binding signal (z-score) [13]: 3.11; glycan array binding signal (z-score) (Gal(a1-3)Gal(b1-4)GlcNAc): -0.994; glycan array binding signal (z-score) [14]: -1.27; glycan array binding signal (z-score) [15]: 4.73; glycan array binding signal (z-score) [16]: -0.45; glycan array binding signal (z-score) [17]: -0.928; glycan array binding signal (z-score) [18]: 2.69; glycan array binding signal (z-score) [19]: 2.39; glycan array binding signal (z-score) [20]: -0.133; glycan array binding signal (z-score) [21]: 1.11; glycan array binding signal (z-score) [22]: 0.127; glycan array binding signal (z-score) [23]: 6.36
